Screen size: about 1,400 compounds; about 1,100 (79%) were called active.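 The calls were made as follows: active = fitted half-maximal concentration of a falling signal no higher than twice the top valid dose in every test run; inconclusive = runs disagree, or flat partial inhibition, or poor fit; inactive = every run inactive: flat, wrong direction, or potency beyond limit.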 So high a share suggests a set chosen from earlier hits. These entries were drawn from the full list. Results with a measured potency or affinity are listed apart.
experiment: inhibitors of clade B AD8 Env fusion, dose response, cell-based, cherry-pick (AID 652062); conditions: HeLa-AD8 Env / CEM-CCR5 cell fusion, luciferase; at 35 µM (top of the series) unless noted

Row | SMILES | activity change, negative = inhibition
1 | Cc1onc(-c2ccccc2)c1C(=O)OCCOc1cccc(Cl)c1 | -18.8%
2 | CC1(C)N=C(N)N=C(N)N1CCCCc1ccccc1 | 3.6%
3 | CS(=O)(=O)N1CCN(c2ccccc2NC(=O)C(c2ccccc2)c2ccccc2)CC1 | 38.4%
4 | O=C(O)C[C@@H]1C=C[C@@H](NC(=O)Nc2ccccc2)[C@H](CO)O1 | 11.3%
5 | O=C(O)C[C@@H]1C=C[C@H](NC(=O)Nc2ccccc2)[C@H](CO)O1 | -16.5%
6 | O=C(O)C[C@@H]1CC[C@@H](NC(=O)c2ccncc2)[C@H](CO)O1 | 28.7%
7 | Cc1cccc(C)c1N(CC(O)Cn1c2ccccc2c2ccccc21)S(C)(=O)=O (stereo unspecified) | 16%
8 | COc1ccccc1C#Cc1ccc2c(c1)O[C@@H](CN(C)Cc1ccncc1)[C@H](C)CN([C@H](C)CO)S2(=O)=O | 10.1% [at 16 µM]
9 | C[C@@H]1CN([C@H](C)CO)S(=O)(=O)c2ccc(-c3ccncc3)cc2O[C@@H]1CN(C)Cc1ccc(Oc2ccccc2)cc1 | 160%
10 | Cc1ccc(-c2ccc3c(c2)O[C@@H](CN(C)Cc2cccnc2)[C@H](C)CN([C@H](C)CO)S3(=O)=O)cc1 | -56.7%
11 | COc1ccccc1CN1C(=O)CN(C2CCCCCC2)C(=O)C1c1ccc(F)cc1 (stereo unspecified) | 20.3%
12 | Cc1ccc(-n2nc3c(c2NC(=O)c2ccco2)CS(=O)C3)cc1 (stereo unspecified) | -28.9%
13 | COc1ccccc1CN(C)C(=O)CN1CCN(C(=O)c2cccs2)CC1 | -1.14%
14 | O=C(C[C@H]1C[C@@H]2c3cc(NC(=O)C4CCC4)ccc3O[C@@H]2[C@@H](CO)O1)NCc1ccc2c(c1)OCO2 | 25.6%
15 | CN(C)C(=O)C[C@H]1C[C@@H]2c3cc(NC(=O)NC4CCCCC4)ccc3O[C@@H]2[C@H](CO)O1 | -20.7%
16 | O=C(C[C@@H]1C[C@@H]2c3cc(NC(=O)C4CCOCC4)ccc3O[C@@H]2[C@H](CO)O1)NCCc1ccccc1 | -21%
17 | O=C(C[C@@H]1C[C@@H]2c3cc(NC(=O)C4CCC4)ccc3O[C@@H]2[C@@H](CO)O1)NCc1ccc2c(c1)OCO2 | 48.6%
18 | O=C(C[C@@H]1C[C@H]2c3cc(NC(=O)NC4CCCCC4)ccc3O[C@H]2[C@@H](CO)O1)NCc1ccncc1 | 17.5%
19 | O=C(C[C@@H]1C[C@H]2c3cc(NC(=O)C4CCOCC4)ccc3O[C@H]2[C@@H](CO)O1)NCc1ccccc1 | 37.3%
20 | O=C(C[C@@H]1C[C@@H]2c3cc(NC(=O)C4CCC4)ccc3O[C@@H]2[C@@H](CO)O1)NCC(F)(F)F | 37%
21 | O=C(C[C@H]1C[C@@H]2c3cc(NC(=O)C4CCC4)ccc3O[C@@H]2[C@@H](CO)O1)NCC(F)(F)F | 7.19%
22 | O=C(C[C@H]1C[C@H]2c3cc(NC(=O)C4CCC4)ccc3O[C@H]2[C@@H](CO)O1)NCc1ccc2c(c1)OCO2 | 38.8% [at 30 µM]
23 | O=C(C[C@@H]1C[C@@H]2c3cc(NC(=O)Nc4ccccc4)ccc3O[C@@H]2[C@@H](CO)O1)NCc1ccccc1 | 42.6% [at 30 µM]
24 | O=C(C[C@@H]1C[C@@H]2c3cc(NC(=O)c4ccc5c(c4)OCO5)ccc3O[C@@H]2[C@@H](CO)O1)NCc1ccc(Oc2ccccc2)cc1 | 0.613% [at 16 µM]
25 | O=C(C[C@H]1C[C@H]2c3cc(NC(=O)Cc4ccncc4)ccc3O[C@H]2[C@@H](CO)O1)NCc1ccncc1 | 20.8%
26 | COc1ccc(S(=O)(=O)N(C)C[C@@H]2Oc3ccc(NC(=O)C4CCCCC4)cc3CC(=O)N([C@@H](C)CO)C[C@@H]2C)cc1 | 5.28% [at 16 µM]

Row | SMILES | activity change, negative = inhibition
27 | O=C(N[C@@H]1CC[C@H](CCNS(=O)(=O)c2ccc(F)cc2)O[C@@H]1CO)C1CC1 | 21.6%
28 | C[C@H]1NC(=O)[C@@]2(C)[C@H](c3ccccc3)[C@H]3COc4ccccc4[C@@H]3N2C1=O | 80.3%
29 | COc1cc2c(cc1OC)C(=O)N1[C@H]3c4cc(Cl)ccc4OC[C@@H]3[C@H](c3ccccc3)[C@]1(C)C(=O)N2 | -26.3%
30 | C[C@@]12C(=O)N(Cc3ccco3)CC(=O)N1[C@H]1c3ccccc3OC[C@@H]1[C@@H]2c1ccccc1 | 2.22%
31 | Cc1cc(Cl)ccc1OCC(=O)NNC(=O)C1CSC2(C)CCC(=O)N12 (stereo unspecified) | 1.11%
32 | COc1ccc([Si](C)(C)[C@H]2[C@H](CCO)O[C@@]3(C(=O)N(Cc4cccc(N5CCOC5=O)c4)c4ccccc43)[C@@H]2C)cc1 | 108%
33 | COc1ccc(S(=O)(=O)N2CCCCC2)cc1NC(=O)CN(Cc1ccco1)Cc1ccco1 | -14.6%
34 | COc1ccc(S(=O)(=O)N2CCCCC2)cc1NC(=O)CCCOc1ccc(C)cc1 | 3.18%
35 | CCCCCCOc1ccc(OC(=O)c2ccncc2)cc1 | -6.3%
36 | COc1ccc(-c2c(C)nn3c(C(F)(F)F)cc(C)nc23)cc1 | 123%
37 | CC(=O)Nc1ccc(C(=O)OCC(=O)NC(=O)NCc2ccccc2)cc1 | 16.9%
38 | CSc1ncccc1C(=O)OCC(=O)Nc1ccc(C)c(S(=O)(=O)N2CCOCC2)c1 | -12.3% [at 16 µM]
39 | O=C(COC(=O)c1cc(S(=O)(=O)N2CCOCC2)ccc1O)NCc1ccc2c(c1)OCO2 | 28.5%
40 | CO[C@H]1CN(C)C(=O)c2ccc(NC(=O)Nc3cccc(F)c3)cc2OC[C@@H](C)N(C(C)=O)C[C@H]1C | 72.4%
41 | COCC(=O)Nc1ccc2c(c1)C(=O)N(C)C[C@@H](OC)[C@H](C)CN(C(C)=O)[C@H](C)CO2 | 28.2%
42 | CO[C@H]1CN(C)C(=O)c2ccc(NC(=O)Nc3cccc(F)c3)cc2OC[C@H](C)NC[C@H]1C | 25.2%
43 | CO[C@H]1CN(C)C(=O)c2cc(NC(=O)c3ccc(F)cc3)ccc2OC[C@H](C)N(C(=O)CN(C)C)C[C@@H]1C | 6.3%
44 | CCCC(=O)Nc1ccc2c(c1)OC[C@H](C)N(C(=O)CN(C)C)C[C@@H](C)[C@H](OC)CN(C)C2=O | -2.16%
45 | CCc1ccc(C(=O)CN2C(=O)NC(C)(c3ccc(C)cc3)C2=O)cc1 (stereo unspecified) | -27.5%
46 | COc1cccc(S(=O)(=O)N(C)C[C@H]2Oc3cc(C4=CCCC4)ccc3S(=O)(=O)N([C@H](C)CO)C[C@@H]2C)c1 | 27.1%
47 | C[C@H]1CN([C@@H](C)CO)C(=O)Cc2cc(NS(=O)(=O)c3ccccc3)ccc2O[C@@H]1CN(C)Cc1ccc(Cl)c(Cl)c1 | -28.9%
48 | C[C@@H]1CN([C@H](C)CO)C(=O)c2cc(NS(=O)(=O)c3ccc(F)cc3)ccc2O[C@H]1CN(C)Cc1ccc(C(F)(F)F)cc1 | -13.8%
49 | COc1ccc(-c2cn(CC[C@H]3CC[C@H](NS(=O)(=O)c4ccccc4C)[C@H](CO)O3)nn2)cc1 | 2.4%
50 | COc1ccccc1S(=O)(=O)N[C@H]1CC[C@H](CC(=O)N2CCN(C)CC2)O[C@H]1CO | -27.9%
51 | COc1ccc(S(=O)(=O)N[C@@H]2CC[C@@H](CC(=O)NCCc3ccncc3)O[C@@H]2CO)cc1 | -13%
52 | CNC[C@H]1Oc2c(NC(=O)Nc3ccc4c(c3)OCO4)cccc2C(=O)N([C@H](C)CO)C[C@@H]1C | 65.2%

Row | SMILES | activity change, negative = inhibition
53 | COC(=O)[C@H](Cc1ccccc1)NC(=O)Cn1cnc(C(=O)Nc2ccc(C)c(C)c2)n1 | 23.2%
54 | CCOc1ccccc1C(=O)NCC(=O)NNC(=O)CN(C)S(=O)(=O)c1ccc(Cl)cc1 | -52.6%
55 | Nc1c(S(=O)(=O)c2ccccc2)cnc2c(-c3ccc(F)cc3)cnn12 | 63.4% [at 16 µM]
56 | COc1ccc(OC)c(-c2cc(C(=O)Nc3c(C)nn(Cc4ccc(Cl)cc4)c3C)no2)c1 | -43.8%
57 | Cc1ccc2c(c1)c1c3n2CCN(CCC#N)C3CCC1 (stereo unspecified) | 81.2%
58 | N#C[C@H]1[C@@H](c2ccccc2/C=C/c2ccccc2)[C@@H](CO)N1S(=O)(=O)c1cccc(F)c1 | 108%
59 | N#C[C@@H]1[C@H](c2ccc(-c3ccccc3F)cc2)[C@@H](CO)N1C(=O)c1ccccn1 | -32.3%
60 | CCC(=O)N(C)C(c1ccccc1Cl)c1nnnn1-c1c(C)cccc1C (stereo unspecified) | 49.6%
61 | Cc1ccc(S(=O)(=O)N(C)C)cc1NC(=O)C(C)N(C)CCOc1ccc(Cl)cc1 (stereo unspecified) | -21.5% [at 8 µM]
62 | COc1ccc(NC(=O)CN2CCC(C(N)=O)(N3CCCCC3)CC2)cc1 | -10%
63 | COCC(=O)N(C)C[C@H]1Oc2ncc(Br)cc2C(=O)N([C@H](C)CO)C[C@H]1C | 50.8%
64 | O=C(c1ccccc1)N1CCN(c2ncnc3sc4c(c23)CCC4)CC1 | -54.4%
65 | COCCCNC(=O)c1sc2ncnc(N3CCc4ccccc4C3)c2c1C | 60.7%
66 | Cc1ccc(C2Oc3ccccc3C3=C2C(c2cccs2)n2ncnc2N3)cc1 (stereo unspecified) | 12.9%
67 | CC(NNC(=S)N1CCCCCC1)c1ccc2ccccc2n1 (stereo unspecified) | -26.1%
68 | CN1CC(c2ccccc2)C2(SC(=S)N(Cc3ccco3)C2=O)C12C(=O)Nc1ccccc12 (stereo unspecified) | -103%
69 | CNC[C@H]1Oc2c(NC(=O)Nc3cccc4ccccc34)cccc2C(=O)N([C@H](C)CO)C[C@H]1C | 104%
70 | C[C@H]1CN([C@@H](C)CO)C(=O)c2cccc(NC(=O)c3ccncc3)c2O[C@@H]1CN(C)C(=O)Nc1cccc2ccccc12 | 63.7%
71 | O=C(NCc1cccc(F)c1)[C@@H]1[C@@H](CO)[C@@H]2Cn3c(ccc(-c4cccnc4)c3=O)[C@H]1N2CC1CC1 | 1.91%
72 | NC(=S)c1ccc(OCCCc2ccccc2)cc1 | 30.2%
73 | O=C(C[C@@H]1C=C[C@@H](NC(=O)c2ccccc2)[C@H](CO)O1)NCc1ccc(Oc2ccccc2)cc1 | -28.3%
74 | C[C@@H]1CN([C@H](C)CO)C(=O)c2cccc(NS(=O)(=O)c3ccc(Cl)cc3)c2O[C@@H]1CN(C)Cc1ccc(Cl)c(Cl)c1 | -25.6%
75 | C[C@H]1CN([C@@H](C)CO)C(=O)c2cccc(NS(=O)(=O)c3ccc(Cl)cc3)c2O[C@@H]1CN(C)Cc1ccc(C(F)(F)F)cc1 | 9.5%
76 | CN(C)CC(=O)Nc1ccc2c(c1)[C@H]1C[C@@H](CC(=O)NCCc3ccccc3)O[C@H](CO)[C@H]1O2 | 14.9% [at 30 µM]
